Consider seven compounds from PubChem BioAssay (Tox21).

Structures are written as SMILES. “And” between values parts separate entries of the source, which are not always exact repeats. Identical values can stand only once. Records with an inconclusive call do not appear. Where a structure was tested more than once in an assay, its records may differ in their call. The source made the active and inactive calls. Unless noted, calls come from the whole dose curve; as a rule, active = well fitted curve in the direction sought with a large enough effect in the repeat runs; inconclusive = weak or mixed curves; inactive = no such curve, though single readings can be large; an effect the other way counts as inactive or inconclusive.

Assay [1] in a line: qHTS assay for small molecules that induce genotoxicity in human embryonic kidney cells expressing luciferase-tagged ATAD5 (AID 651632). Note: nearly all actives have a fitted effect of over 15% in size. Summed up:
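A rise in luciferase signal from ATAD5-tagged HEK293T cells marks genetic stress. Cells were exposed to compounds for 16 hr at 37C, 5% CO2, then luciferase was quantified after a 30 min room-temperature incubation with Amplite.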

The nature of assay [2]: qHTS assay for small molecule agonists of the p53 signaling pathway - cell viability (AID 651633; calls by dose curve; note: nearly all actives have a fitted effect of over 30% in size; note: potency is the fitted concentration of half-maximal effect). Summed up:
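Viability counter-read: CellTiter-Glo luminescence (30 min, room temperature) in the same p53RE-bla plates. These plates had been exposed to compounds for 16 h at 37 C.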
A general note: Quantitative high-throughput screening tests each substance at several concentrations.

The nature of assay [3]: qHTS assay for small molecules that induce genotoxicity in human embryonic kidney cells expressing luciferase-tagged ATAD5 - cell viability (AID 651634; calls by dose curve; note: nearly all actives have a fitted effect of over 25% in size). Summed up:
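Cytotoxicity counter-readout: after 15.5 hr compound treatment at 37C, live-cell protease activity in ATAD5-luciferase HEK293T cells measured by CellTiter-Fluor fluorescence, 30 min development at 37C.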

Assay [4] is described as follows: qHTS assay for small molecule disruptors of the mitochondrial membrane potential - cell viability (AID 720634; calls by dose curve;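 note: human HepG2 liver cancer cells; series mostly up to about 83 µM; nearly all actives have a fitted effect of over 20% in size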). The procedure, abridged: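 Cytotoxicity was quantified from ATP content by CellTiter-Glo luminescence in the same wells as the MMP dye read-out. HepG2 (2,000 cells/well) were plated overnight and exposed to compounds for 1 hr at 37 C.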
The nature of assay [5]: qHTS assay for small molecule disruptors of the mitochondrial membrane potential (AID 720635). Summed up: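 Mitochondrial membrane potential tracked with Mito-MPS dye, red aggregates (ex 540/em 590 nm) against green monomers (ex 490/em 535 nm). Compound treatment 1 hr at 37C, dye 30 min in HepG2.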
The nature of assay [6]: qHTS assay to test for compound auto fluorescence at 590 nm (red) in HepG2 cells (AID 720674). Summed up:
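1 hr compound incubation on HepG2 cells, 37 C, 5% CO2; plate read ex 540 nm / em 590 nm; intensities reported as Rose Bengal sodium equivalents.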

Assay [7] can be described thus: qHTS assay to test for compound auto fluorescence at 535 nm (green) in HepG2 cells (AID 720675).
The nature of assay [8]: qHTS assay to test for compound auto fluorescence at 460 nm (blue) in HEK293 cells (AID 720678). The procedure, abridged:
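HEK293 cells (2,000 per well, medium with 10% dialyzed FBS) attached for 4-5 hr at 37C, then received compound and stood overnight at 37C, 5% CO2. Blue fluorescence was read at Ex/Em 405/460 nm and expressed relative to triamterene.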

A short description of assay [9]: qHTS assay to test for compound auto fluorescence at 590 nm (red) in HEK293 cells (AID 720679). Summed up: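 HEK293 cells (2,000/well, medium with 10% dialyzed FBS) attached for 4-5 hr at 37C, received 23 nL compound and were incubated overnight at 37C, 5% CO2. Red fluorescence was then read at 540/590nm Ex/Em, referenced to Rose Bengal sodium.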
Assay [10] is described as follows: qHTS assay to test for compound auto fluorescence at 535 nm (green) in HEK293 cells (AID 720680).
Assay [11] can be described thus: qHTS assay to test for compound auto fluorescence at 460 nm (blue) in HEK293 cell free culture (AID 720681). Summed up: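 Blue fluorescence (Ex 405/Em 460 nm, triamterene-equivalent) was read immediately after pin transfer of compound or DMSO into medium (DMEM, 10% FBS) without cells.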
Assay [12] can be described thus: qHTS assay to test for compound auto fluorescence at 535 nm (green) in HEK293 cell free culture (AID 720682). The procedure, abridged: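 Using fluorescein as calibrant, autofluorescence was quantified at 485/535 nm in cell-free DMEM containing 10% FBS after pintool addition of compound or vehicle.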
Assay [13] can be described thus: qHTS assay to test for compound auto fluorescence at 590 nm (red) in HEK293 cell free culture (AID 720683). Summed up:
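Red-channel autofluorescence of compounds in culture medium (DMEM, 10% FBS), no cells, measured at 540/590 nm. Rose Bengal sodium is the reference fluorophore for equivalence.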

Assay [14] can be described thus: qHTS assay to test for compound auto fluorescence at 590 nm (red) in HepG2 cell free culture (AID 720684). Summed up:
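Cell-free; medium MEM + 10% FBS; compound or DMSO added by pintool; read Ex 540/Em 590 nm; Rose Bengal sodium as red reference fluorophore.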

The nature of assay [15]: qHTS assay to test for compound auto fluorescence at 460 nm (blue) in HepG2 cell free culture (AID 720685). Summed up:
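Cell-free plates of MEM plus 10% FBS received 23 nL compound or DMSO vehicle; blue-channel (405/460 nm) intensity scored against triamterene as reference fluorophore.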

Assay [16] can be described thus: qHTS assay to test for compound auto fluorescence at 535 nm (green) in HepG2 cell free culture (AID 720686).
The nature of assay [17]: qHTS assay to test for compound auto fluorescence at 460 nm (blue) in HepG2 cells (AID 720687). The procedure, abridged: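 Blue-channel autofluorescence (Ex/Em 405/460 nm, triamterene-equivalent) was measured after 1 hr compound exposure at 37 C, 5% CO2. Cells were HepG2, plated overnight at 37 C in MEM plus 10% FBS.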
Assay [18] is described as follows: qHTS assay for small molecule agonists of the p53 signaling pathway (AID 651631; calls by dose curve; note: nearly all actives have a fitted effect of over 15% in size; note: potency is the fitted concentration of half-maximal effect). The procedure, abridged: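 Stably transfected HCT-116 cells (beta-lactamase behind p53 response elements) get compounds after a 5 h settling period; 16 h later at 37 °C, FRET substrate is loaded and fluorescence read after 2 h.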
Assay [19] deals with Glucocorticoid receptor (Homo sapiens) (UniProt P04150). Briefly: qHTS assay to identify small molecule agonists of the glucocorticoid receptor (GR) signaling pathway (AID 720691; active = well fitted activation curve with a large enough effect in the signal ratio in the repeat runs, not every such curve was filed as active; the % refers to the signal ratio). Summed up: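 Agonist-mode qHTS in HeLa cells stably expressing a glucocorticoid-response-element beta-lactamase reporter. Fluorescence intensity read with FRET substrate (2 h, room temperature) after 18 h compound treatment at 37 C.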
Sequence of Glucocorticoid receptor (Homo sapiens) (P04150 whole entry, looked up): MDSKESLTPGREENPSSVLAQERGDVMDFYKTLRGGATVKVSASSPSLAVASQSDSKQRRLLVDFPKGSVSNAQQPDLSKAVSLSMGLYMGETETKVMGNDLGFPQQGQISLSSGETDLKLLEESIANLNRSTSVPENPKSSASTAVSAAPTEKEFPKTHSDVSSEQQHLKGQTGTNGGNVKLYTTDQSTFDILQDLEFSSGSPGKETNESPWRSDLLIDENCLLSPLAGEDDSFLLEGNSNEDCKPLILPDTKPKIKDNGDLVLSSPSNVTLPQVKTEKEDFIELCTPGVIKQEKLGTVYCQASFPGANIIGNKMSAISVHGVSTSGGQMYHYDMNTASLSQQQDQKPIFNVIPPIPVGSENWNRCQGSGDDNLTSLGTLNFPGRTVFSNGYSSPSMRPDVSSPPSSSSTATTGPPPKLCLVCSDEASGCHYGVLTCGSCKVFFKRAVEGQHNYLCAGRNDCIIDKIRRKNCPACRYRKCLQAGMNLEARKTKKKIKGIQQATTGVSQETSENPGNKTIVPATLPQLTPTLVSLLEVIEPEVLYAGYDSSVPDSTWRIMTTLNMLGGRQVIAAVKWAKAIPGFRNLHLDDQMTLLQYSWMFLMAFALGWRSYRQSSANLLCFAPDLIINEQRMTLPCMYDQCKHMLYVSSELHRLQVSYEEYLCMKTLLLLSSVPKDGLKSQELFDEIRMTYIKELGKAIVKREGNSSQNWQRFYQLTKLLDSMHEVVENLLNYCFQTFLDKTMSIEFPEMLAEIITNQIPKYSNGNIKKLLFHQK

For assay [20] the target is unchanged. Briefly: qHTS assay to identify small molecule antagonists of the glucocorticoid receptor (GR) signaling pathway (AID 720692; active = well fitted inhibition curve with a large enough effect in the signal ratio in the repeat runs, not every such curve was filed as active; the % refers to the signal ratio; note: potency is the fitted concentration of half-maximal effect). The procedure, abridged: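 Inhibition of dexamethasone-driven (5 nM final) beta-lactamase expression was measured in GRE-reporter HeLa cells over 18 h at 37C. Fluorescence was read after 2 h with the B/G FRET substrate at room temperature.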

For `C[N+](C)(C)CC(=O)[O-]`, the Potency entry in assay [1], in assay [2], in assay [3], in assay [4], in [5] and in assay [8] was “inactive” throughout. Also, the Potency result in assay [11], in assay [15] and in [17] was “inactive” throughout. For the same compound, the result in assay [6], in [7], in assay [9], in assay [10], in assay [12] and in assay [13] was inactive. Moreover, the result in assay [14] and in assay [16] was inactive.
As for `CCOP(=S)(OCC)OP(=S)(OCC)OCC`, the Potency result in [18], in assay [2], in assay [3], in assay [4], in [8] and in assay [11] was “inactive” each time. Moreover, the Potency result in assay [15], in assay [17] and in assay [20] was “inactive” throughout. Besides, the outcome in [6], in assay [7], in assay [9], in assay [10], in assay [12] and in assay [13] was inactive. Besides, the compound was classed as inactive in assay [14], in assay [16] and in assay [19].
For the compound `Clc1ccc(C(Cl)(Cl)Cl)cc1`, the Potency entry in [18], in [1], in assay [2], in [3], in assay [4] and in assay [5] was “inactive” throughout. Also, the Potency entry in [8], in assay [11], in assay [15], in [17] and in assay [20] was “inactive” throughout. Moreover, the call in assay [6], in [7], in assay [9], in [10], in assay [12] and in assay [13] was inactive. Further, the compound was classed as inactive in [14] and in [19].
On to `ClCC(Cl)CCl`, for which the Potency result in [18], in assay [1], in assay [2], in assay [3], in assay [4] and in assay [5] was “inactive” in each case. Further, the Potency entry in assay [8], in [11], in [15], in assay [17] and in assay [20] was “inactive” throughout. Also, the compound was classed as inactive in [6], in [7], in assay [9], in [10], in [12] and in [13]. The compound was called inactive in [14] and in [19].
As to `C[C@]12CCC(=O)C=C1CC[C@@H]1[C@@H]2CC[C@@]2(C)[C@H]1CC[C@]2(C)O`, the Potency was 21.7 µM (active) in [18]; “inactive and 54.5 µM (active)” in assay [2]; 6.01 µM (active) and 4.25 µM (active) and 2.61 µM (active) in assay [20]. Moreover, the Potency result in [1], in assay [3], in assay [4], in assay [5], in [8] and in assay [11] was “inactive” in each case. Also, the Potency result in assay [15] and in assay [17] was “inactive” throughout. In addition, the compound was called inactive in assay [6], in assay [7], in assay [9], in assay [10], in assay [12] and in assay [13]. Besides, the compound was called inactive in assay [14] and in assay [19].
As for `O=C(O)CF`, the Potency result in [1], in assay [2], in assay [3], in assay [4], in assay [5] and in assay [8] was “inactive” in each case. Besides, the Potency entry in assay [11], in [15] and in assay [17] was “inactive” throughout. Further, the call in [6], in assay [7], in [9], in assay [10], in [12] and in assay [13] was inactive. Besides, the outcome in assay [14] and in assay [16] was inactive.
In the case of `CCOP(=S)(OCC)SCSC(C)(C)C`, the Potency result in assay [18], in [1], in assay [2], in assay [3], in assay [4] and in assay [8] was “inactive” throughout. The Potency result in assay [11], in [15] and in assay [17] was “inactive” each time. Further, the compound was classed as inactive in [6], in assay [7], in assay [9], in assay [10], in assay [12] and in assay [13]. For the same compound, the compound was classed as inactive in assay [14] and in assay [16].
